Data reported in PubChem BioAssay AID1159580 (chemical genetic matrix, 2015).
About 2,000 (36%) of roughly 5,500 compounds were called active. Inconclusive results (about 18%) are left out. No stated cut-off is given here; in the data, active means normalized growth mostly below about 0.91 (no sharp cut-off); inconclusive means no clear call, values can overlap the other calls; inactive means mostly above about 0.92. The list shows a part of the results.

Assay: chemical genetic growth profiling, strain panel (AID 1159580);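 further: tested at 20 µM; growth read once vehicle control cultures reached saturation at 30 °C; 1 = growth at the plate median or of vehicle wells; lower values mean less growth of the strain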
Conditions: S. cerevisiae deletion strains, growth OD
[1] = locus YAR019C, strain CDC15, hits give low values
[2] = locus YBL105C, strain PKC1, hits give low values
[3] = locus YBR135W, strain CKS1, hits give low values
[4] = locus YBR136W, strain MEC1, hits give low values
[5] = locus YBR160W, strain CDC28, hits give low values
[6] = locus YDL017W, strain CDC7, hits give low values
[7] = locus YDL028C, strain MPS1, hits give low values
[8] = locus YDL101C, strain DUN1, hits give low values
[9] = locus YDL108W, strain KIN28, hits give low values
[10] = locus YDL132W, strain cdc53, hits give low values
[11] = locus YDL214C, strain PRR2, hits give low values
[12] = locus YDR052C, strain DBF4, hits give low values
[13] = locus YDR054C, strain cdc34, hits give low values
[14] = locus YDR226W, strain ADK1, hits give low values
[15] = locus YDR477W, strain SNF1, hits give low values
[16] = locus YER123W, strain YCK3, hits give low values
[17] = locus YER133W, strain GLC7, hits give low values
[18] = locus YFL009W, strain cdc4, hits give low values
[19] = locus YFL029C, strain CAK1, hits give low values
[20] = locus YFR003C, strain YPI1, hits give low values
[21] = locus YFR019W, strain FAB1, hits give low values
[22] = locus YFR028C, strain CDC14, hits give low values
[23] = locus YGR040W, strain KSS1, hits give low values
[24] = locus YGR052W, strain FMP48, hits give low values
[25] = locus YGR092W, strain DBF2, hits give low values
[26] = locus YHR030C, strain SLT2, hits give low values
[27] = locus YHR079C, strain IRE1, hits give low values
[28] = locus YHR082C, strain KSP1, hits give low values
[29] = locus YHR205W, strain SCH9, hits give low values
[30] = locus YIL147C, strain SLN1, hits give low values
[31] = locus YJL095W, strain BCK1, hits give low values
[32] = locus YJL128C, strain PBS2, hits give low values
[33] = locus YJL157C, strain FAR1, hits give low values
[34] = locus YJR016C, strain ILV3, hits give low values
[35] = locus YJR066W, strain TOR1 (second series), hits give low values
[36] = locus YJR066W, strain TOR1, hits give low values
[37] = locus YKL048C, strain ELM1, hits give low values
[38] = locus YKL067W, strain YNK1, hits give low values
[39] = locus YKL101W, strain HSL1, hits give low values
[40] = locus YKL193C, strain SDS22, hits give low values
[41] = locus YKL203C, strain TOR2, hits give low values
[42] = locus YLR133W, strain CKI1, hits give low values
[43] = locus YLR403W, strain SFP1, hits give low values
[44] = locus YML070W, strain DAK1, hits give low values
[45] = locus YMR001C, strain CDC5, hits give low values
[46] = locus YMR205C, strain PFK2 (second series), hits give low values
[47] = locus YMR277W, strain FCP1, hits give low values
[48] = locus YNL006W, strain LST8, hits give low values
[49] = locus YNL020C, strain ARK1, hits give low values
[50] = locus YNL161W, strain CBK1, hits give low values
[51] = locus YNL183C, strain NPR1, hits give low values
[52] = locus YNL207W, strain RIO2, hits give low values
[53] = locus YNL222W, strain SSU72, hits give low values
[54] = locus YNL307C, strain MCK1 (second series), hits give low values
[55] = locus YOL078W, strain AVO1, hits give low values
[56] = locus YOL136C, strain PFK27, hits give low values
[57] = locus YOR061W, strain CKA2, hits give low values
[58] = locus YOR119C, strain RIO1, hits give low values
[59] = locus YOR231W, strain MKK1, hits give low values
[60] = locus YOR329C, strain SCD5, hits give low values
[61] = locus YPL031C, strain PHO85, hits give low values
[62] = locus YPL153C, strain RAD53, hits give low values
[63] = locus YPL204W, strain HRR25, hits give low values
[64] = locus YPL209C, strain IPL1, hits give low values
[65] = locus YPL256C, strain CLN2, hits give low values
[66] = locus YPR025C, strain CCL1, hits give low values
[67] = locus YPR106W, strain ISR1, hits give low values
[68] = locus YPR111W, strain DBF20, hits give low values
[69] = strain NNK1, hits give low values
[70] = strain TSCII, hits give low values

Measured: normalized growth

O=C(NCCNc1ncc(Cl)cc1C(F)(F)F)C(F)(F)Sc1ccccc1
inactive: [1] 0.982 | [2] 0.978 | [3] 0.975 | [4] 0.984 | [5] 0.979 | [6] 0.977 | [7] 0.992 | [8] 0.982 | [9] 0.981 | [10] 0.977 | [11] 0.987 | [12] 0.982 | [13] 0.991 | [14] 0.982 | [15] 0.996 | [16] 1.01 | [17] 1 | [18] 0.979 | [19] 0.984 | [20] 0.985 | [21] 0.996 | [22] 0.982 | [23] 0.991 | [24] 1.14 | [25] 0.994 | [27] 1.17 | [28] 1.19 | [29] 0.975 | [30] 0.986 | [31] 1.16 | [32] 0.934 | [33] 0.985 | [34] 0.989 | [35] 1.01 | [36] 1.19 | [37] 0.973 | [38] 0.991 | [39] 0.984 | [40] 0.973 | [41] 1.08 | [42] 0.979 | [43] 0.998 | [44] 0.986 | [45] 0.969 | [46] 0.984 | [47] 0.975 | [48] 0.983 | [49] 0.978 | [50] 0.984 | [51] 1.13 | [52] 0.989 | [53] 0.976 | [54] 0.972 | [55] 0.981 | [56] 1 | [57] 0.992 | [58] 1.02 | [59] 1.12 | [60] 0.985 | [61] 0.99 | [62] 1.01 | [63] 0.995 | [64] 0.983 | [66] 0.984 | [67] 0.982 | [68] 0.979 | [69] 0.993 | [70] 0.978
active: [26] 1.2 [resistant] | [65] 1.25 [resistant]

O=C(NCCNc1ncc(C(F)(F)F)cc1Cl)C(F)(F)Sc1ccccc1
inactive: [1] 0.985 | [2] 0.983 | [3] 0.971 | [4] 0.973 | [5] 0.984 | [6] 0.977 | [7] 0.97 | [8] 0.976 | [9] 0.957 | [10] 0.988 | [11] 0.898 | [12] 0.986 | [13] 0.978 | [14] 0.982 | [15] 0.919 | [16] 0.828 | [17] 0.924 | [18] 0.982 | [19] 0.988 | [20] 0.972 | [21] 0.885 | [22] 0.989 | [23] 0.916 | [24] 0.978 | [25] 0.909 | [26] 0.99 | [27] 0.994 | [28] 1 | [29] 0.912 | [30] 0.974 | [31] 0.98 | [32] 0.914 | [33] 0.887 | [34] 0.974 | [35] 0.899 | [36] 0.989 | [37] 0.939 | [38] 0.91 | [39] 0.908 | [40] 0.984 | [41] 0.991 | locus YLR113W, strain HOG1, hits give low values 0.883 | [42] 0.916 | [43] 0.922 | [44] 0.876 | [45] 0.978 | [46] 0.907 | [47] 0.983 | [48] 0.978 | [49] 0.894 | [50] 0.985 | [51] 0.961 | [52] 0.983 | [53] 0.979 | [54] 0.905 | [55] 0.98 | [56] 0.893 | [57] 0.868 | [58] 0.966 | [59] 0.939 | [60] 0.987 | [61] 0.912 | [62] 0.907 | [63] 0.936 | [64] 0.975 | [65] 1 | [66] 0.98 | [67] 0.984 | [68] 0.968 | [69] 0.982 | [70] 0.982
